Assay outcomes (PubChem)
Hits are enriched below; roughly 12% of the tested compounds scored in any of these assays.
USP8 block – inhibitors of human USP8 deubiquitinase; Ubiquitin carboxyl-terminal hydrolase 8 (Homo sapiens), P40818; purified USP8, Ub-rhodamine cleavage fluorescence, 30 min; inhibition, % at 20 µM; hit rate 4.2% among 47,000; AID 1645853, 2021
USP17 block – inhibitors of human USP17 deubiquitinase. purified USP17, Ub-rhodamine cleavage fluorescence, 3 h. hit rate 6.5% among 47,000. inhibition, % at 50 µM
USP30 inh – inhibitors of human USP30 deubiquitinase | purified USP30, Ub-rhodamine cleavage fluorescence | inhibition, % at 25 µM | hit rate 5.3% among 47,000 | AID 1645860, 2021
Each line names hits and unclear results; the compound was inactive in the other large screens. Cut-off read from the data, not from the text of the source: active = inhibition above about 30%; inactive = the rest.

CC(=O)NCc1ccc2[nH]c3c(c2c1)CCCC3	none
Cc1nc(-c2ccc(C(=O)Nc3ccc(F)cc3)cc2)cs1	USP8 block 65, USP30 inh 33
COc1ccc(OCC(=O)Nc2ccc3c(c2)CCC(=O)N3Cc2ccccc2)cc1	USP30 inh 32
CCOc1cccc(C(=O)Nc2nc(-c3ccc(OCC)c(OC)c3)ns2)c1	none
O=C(O)CCc1nc2cc(C(F)(F)F)ccc2n(Cc2ccccc2)c1=O	USP17 block 41
Nc1ncnc(SCc2c(Cl)cccc2Cl)n1	none
Cc1ccccc1C(=O)NCCn1cc(SCC(=O)Nc2ccc3c(c2)OCCO3)c2ccccc21	USP30 inh 89
Cc1sc2nc(-c3cccnc3)nc(NCCCN3CCOCC3)c2c1C	USP17 block 33
COc1ccccc1N1CCN(C(=O)c2ccc3c(=O)n(CCc4ccccc4)c(=O)[nH]c3c2)CC1	USP30 inh 35
CCN1C(=O)c2c(C(=O)NCc3ccccn3)ncn2CC1(C)C(=O)NC1CCCC1 (configuration not stated)	none
Cc1ccc(CNc2nc3nc(C)c(CCC(=O)N4CCCCC4)c(=O)n3[nH]2)cc1	none (no result: USP17 block)
c1coc(CNc2nnc(-c3nnc(C4CC4)o3)c3ccccc23)c1	none
Cc1ccc(NC(=O)C2CCN(S(C)(=O)=O)c3cc(C)ccc3O2)cc1 (configuration not stated)	none
Cc1ncc(CNS(=O)(=O)c2ccccc2)c(C2CCCN2C)n1 (configuration not stated)	none
Cc1cc(=O)n(CC(=O)NCc2ccc(F)cc2)c(-c2ccc(F)cc2)n1	none
O=C(c1c(F)cccc1F)N1CCC(c2nc(-c3ccncc3)no2)CC1	none
Cc1nc(-c2cccc(NC(=O)c3ccc(C)c(NC(=O)c4ccco4)c3)c2)cs1	USP17 block 43
O=S(=O)(NCc1cnn2ccccc12)c1ccc2c(c1)OCCO2	none
Cc1cccc(C(=O)NC(Cc2ccccc2)c2nc3ccccc3[nH]2)c1 (configuration not stated)	none
COc1ccc(OC)c(NC(=O)COC(=O)c2ccc3c(=O)n4c(nc3c2)CCCCC4)c1	none
O=C1CC(C(=O)Nc2ccc3c(c2)OCO3)n2nc(SCc3ccccc3)nc2N1 (configuration not stated)	none
O=C(CC1C(=O)Nc2nc(-c3ccccc3)nn21)Nc1ccccc1 (configuration not stated)	none
COc1cc(C(=O)N(Cc2ccccc2)c2nc3ccccc3s2)cc(OC)c1OC	none
COCCn1cnc(-c2nc(C(=O)Nc3cccc(O)c3)c3ccccn23)c1	none
CCC(C)(C)NS(=O)(=O)c1ccc2c(c1)CC(C)N2C(C)=O (configuration not stated)	none
COc1ccc(C(C)=O)cc1COC(=O)c1oc2ccc(Br)cc2c1C	none
CCC(=O)Nc1nc2cc(NC(=O)c3ccccc3C)ccc2s1	none
O=C1c2ccccc2-n2c1nc1ccccc1c2=O	USP17 block 50
Cc1ccc(-c2n[nH]c3c2CN(S(=O)(=O)c2cn(C)cn2)CC3)cc1	none
COc1ccc(NC(=O)c2ccc3[nH]c4c(c3c2)CC(C)CC4)cc1 (configuration not stated)	USP17 block 31
O=C(NCc1cccnc1)c1cnn2c3c(cnc12)CCCC3	none
CC(NC(=O)[C@H](C)NC(=O)N1CCn2c1nc1ccccc12)c1ccccc1 (some centres not stated)	none
COc1ccccc1NC(=O)c1nc(-c2cn(-c3ccc(F)cc3)nn2)no1	USP8 block 57 (no result: USP17 block)
CC(=O)NC(Cc1ccccc1)C(=O)NC1CCN(c2nc(C)cc(C)c2C#N)CC1 (configuration not stated)	none
CC1=C(C(=O)NCc2ccccc2)C(c2cccc(F)c2)n2ncnc2N1 (configuration not stated)	USP30 inh 33
CC(C)(C)C(=O)C1C2C(=O)N(c3ccc4c(c3)OCO4)C(=O)C2C2c3ccccc3C=CN12 (configuration not stated)	USP8 block 53, USP17 block 69
O=C(NCc1ccc(F)cc1F)c1c(O)c2cnn(-c3ccc(F)cc3)c2[nH]c1=O	none
Clc1cc(-c2nc(-c3cccc(-c4ccn[nH]4)c3)no2)ccn1	USP17 block 40.9
c1ccc(-n2c(SCCc3ccncc3)nnc2N2CCOCC2)cc1	USP30 inh 42
CSCC[C@H](NC(=O)N1CCn2c1nc1ccccc12)C(=O)N[C@@H](C(=O)O)c1ccccc1	none
Cc1cc(C(=O)Nc2ccc3nc(N4CCN(c5ncccn5)CC4)cc(C)c3c2)ccc1[N+](=O)[O-]	USP17 block 73
COc1ccc(C(=O)Nc2cccc(-c3csc(C)n3)c2)cc1OC	none
CCc1ccc(NC(=O)c2nnn(-c3cccc(F)c3)c2C)cc1	none
N#Cc1cccc(S(=O)(=O)N2CCC(c3nc(C4CC4)no3)C2)c1 (configuration not stated)	none
O=C(c1ccc2c(c1)OCO2)N1CCC2(CC(Nc3ccncn3)C2)C1 (configuration not stated)	none
